Several values for one entry are separate records, joined by “and”; a condition that tells them apart may be missing. Equal values may be shown once. Records with an inconclusive call do not appear. The source holds several records for some structures; these can differ, active in one and inactive in another. Activity calls are given as the source filed them. Unless noted, calls follow the shape of the dose curve; as a rule, active = well fitted curve in the direction sought with a large enough effect in the repeat runs; inconclusive = weak or mixed curves; inactive = no such curve, though single readings can be large; an effect the other way counts as inactive or inconclusive.
Key:
[1] = qHTS assay to identify small molecule antagonists of the glucocorticoid receptor (GR) signaling pathway - cell viability counter screen (AID 720693); also: nearly all actives have a fitted effect of over 55% in size
[2] = qHTS assay for identifying genotoxic compounds that show differential cytotoxicity against isogenic chicken DT40 cell lines with known DNA damage response pathways - Rev3 mutant cell line (AID 743014); also: nearly all actives have a fitted effect of over 55% in size; also: potency is read from the fitted curve at half-maximal effect
[3] = qHTS assay for identifying genotoxic compounds that show differential cytotoxicity against isogenic chicken DT40 cell lines with known DNA damage response pathways - Rad54/Ku70 mutant cell line (AID 743015); also: nearly all actives have a fitted effect of over 60% in size; also: potency is read from the fitted curve at half-maximal effect
[4] = qHTS assay to identify small molecule antagonists of the androgen receptor (AR) signaling pathway using the MDA cell line - cell viability counter screen (AID 743041; also: nearly all actives have a fitted effect of over 45% in size)
Method in brief: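 Cytotoxicity counter screen: MDA-kb2 AR-luc cells, compound + R1881, 16 h, 37C, 0% CO2; CellTiter-Fluor added at 15.5 h, fluorescence read after 30 min.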

[5] = qHTS assay to identify small molecule antagonists of the thyroid receptor (TR) signaling pathway - cell viability counter screen (AID 743064); also: nearly all actives have a fitted effect of over 50% in size; also: potency is read from the fitted curve at half-maximal effect
Method in brief: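 Plate GH3.TRE-Luc cells; incubate 4 h at 37 °C; add compound, then T3 to 1 nM final; incubate 23.5 h; add CellTiter-Fluor; incubate 30 min at 37 °C, 5% CO2; read fluorescence.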

[6] = qHTS assay to identify small molecule antagonists of the androgen receptor (AR) signaling pathway - cell viability counter screen (AID 743033; also: nearly all actives have a fitted effect of over 45% in size; also: potency is read from the fitted curve at half-maximal effect)
[7] = target: Androgen receptor (Homo sapiens) (UniProt P10275); assay: qHTS assay to identify small molecule antagonists of the androgen receptor (AR) signaling pathway (AID 743035; active = well fitted inhibition curve with a large enough effect in the signal ratio in the repeat runs, not every such curve was filed as active; the % refers to the signal ratio; also: potency is read from the fitted curve at half-maximal effect)
Androgen receptor (Homo sapiens), sequence (P10275 whole entry, looked up): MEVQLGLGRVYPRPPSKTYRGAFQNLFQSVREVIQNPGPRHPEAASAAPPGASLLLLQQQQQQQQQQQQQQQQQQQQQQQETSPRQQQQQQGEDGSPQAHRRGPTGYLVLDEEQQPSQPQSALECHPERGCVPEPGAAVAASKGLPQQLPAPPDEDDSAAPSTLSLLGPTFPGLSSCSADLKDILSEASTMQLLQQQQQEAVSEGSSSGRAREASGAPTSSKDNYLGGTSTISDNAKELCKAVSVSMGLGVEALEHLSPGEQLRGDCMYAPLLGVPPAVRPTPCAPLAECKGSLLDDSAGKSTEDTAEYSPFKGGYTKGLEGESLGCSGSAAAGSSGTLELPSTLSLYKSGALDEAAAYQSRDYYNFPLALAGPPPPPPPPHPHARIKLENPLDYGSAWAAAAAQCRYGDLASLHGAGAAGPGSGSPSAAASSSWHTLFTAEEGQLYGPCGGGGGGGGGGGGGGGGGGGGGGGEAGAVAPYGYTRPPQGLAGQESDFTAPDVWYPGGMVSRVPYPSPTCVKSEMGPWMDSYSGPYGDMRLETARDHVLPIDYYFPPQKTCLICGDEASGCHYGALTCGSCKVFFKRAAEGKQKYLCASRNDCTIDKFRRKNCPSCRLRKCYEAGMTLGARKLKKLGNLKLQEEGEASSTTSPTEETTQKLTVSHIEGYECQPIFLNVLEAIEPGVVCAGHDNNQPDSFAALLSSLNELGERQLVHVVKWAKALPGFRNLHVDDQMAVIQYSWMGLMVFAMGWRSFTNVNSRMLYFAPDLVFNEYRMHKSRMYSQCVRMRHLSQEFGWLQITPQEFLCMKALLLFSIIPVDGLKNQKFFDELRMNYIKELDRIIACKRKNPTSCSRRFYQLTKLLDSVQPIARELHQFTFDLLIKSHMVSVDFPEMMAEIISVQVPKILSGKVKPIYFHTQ
Method in brief: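 Reporter HEK293 cells were exposed to compounds and R1881 overnight (16 h, 37C); beta-lactamase activity was then quantified by FRET fluorescence.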

[8] = target: Androgen receptor (Homo sapiens) (UniProt P10275); assay: qHTS assay to identify small molecule agonists of the androgen receptor (AR) signaling pathway using the MDA cell line (AID 743040; also: nearly all actives have a fitted effect of over 20% in size)
Method in brief: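 Luciferase read-out, ONE-Glo, 30 min RT. Cells: MDA-kb2 AR-luc, MMTV promoter with AR and GR response elements. Compound exposure 16 h, 37C, 0% CO2, after 5 h pre-incubation. qHTS agonist mode.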

[9] = target: Androgen receptor (Homo sapiens) (UniProt P10275); assay: qHTS assay to identify small molecule antagonists of the androgen receptor (AR) signaling pathway using the MDA cell line (AID 743042; also: nearly all actives have a fitted effect of over 55% in size; also: potency is read from the fitted curve at half-maximal effect)
Method in brief: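 MDA-kb2 breast carcinoma cells carrying MMTV-luciferase (AR/GR responsive) were co-treated with compounds and the agonist R1881 for 16 h at 37C. Inhibition read as ONE-Glo luminescence; CellTiter-Fluor fluorescence measured in parallel for cytotoxicity.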

[10] = qHTS assay for identifying genotoxic compounds that show differential cytotoxicity against isogenic chicken DT40 cell lines with known DNA damage response pathways - wild type cell line (AID 743012); also: nearly all actives have a fitted effect of over 60% in size; also: potency is read from the fitted curve at half-maximal effect
Method in brief: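 Viability of DNA repair-proficient chicken DT40 cells was assessed by CellTiter-Glo luminescence following 40 h compound exposure at 37 C/5% CO2.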

Measured: Potency

c1ccc2c(c1)CCNC2
inactive: [1] | [2] | [3] | [4] | [5]

CCC1(CC)C(=O)C=CNC1=O
inactive: [1] | [2] | [3] | [6] | [5]

BrCc1ccc(Br)cc1
not listed: [6] | [10]
inactive: all other assays above

CCOC(=O)NC(C)(C)Cc1ccc(Cl)cc1
not listed: [3] | [6] | [10]
inactive: all other assays above

CCN(CC)CCOC(=O)C(O)(c1ccccc1)c1ccccc1
inactive: [10] | [2] | [3] | [6] | [5]

C[C@@H](N)[C@@H](O)c1ccccc1
inactive: [1] | [6] | [4] | [5]

CN(C)C(=O)Oc1cc(OC(=O)N(C)C)cc(C(O)CNC(C)(C)C)c1 (stereo unspecified)
not listed: [1] | [6]
inactive: all other assays above

Oc1ccc2c3c1O[C@H]1[C@@H](O)C=C[C@H]4[C@@H](C2)NCC[C@@]341
inactive: [10] | [2] | [3] | [6] | [4] | [5]

Cc1cccc2sc3nncn3c12
inactive: [10] | [2] | [3] | [6] | [4] | [5]

N[C@@H]1C[C@H]1c1ccccc1
not listed: [1] | [6]
inactive: all other assays above

CCCCS(=O)(=O)Cl
inactive: [1] | [2] | [3] | [6] | [4] | [5]

N#CN
inactive: [10] | [2] | [3] | [6] | [4] | [5]

CCCC[N+](=O)[O-]
inactive: [1] | [2] | [3] | [4] | [5]

O=P(O)(O)CN(CP(=O)(O)O)CP(=O)(O)O
inactive: [10] | [2] | [3] | [4] | [5]

N#CC(Br)(Br)C(N)=O
active: [2] 61.1 µM | [3] 61.1 µM
inactive: [1] | [5]

CCNc1nc(Cl)nc(NC(C)(C)C)n1
inactive: [1] | [2] | [6] | [8] | [4] | [9]

CC[C@H](O)C(C[C@H](C)N(C)C)(c1ccccc1)c1ccccc1
inactive: [1] | [6] | [4]

N=C(N)[Se]
active: [10] 4.87 µM | [2] 2.44 µM | [3] 2.44 µM
inactive: [6] | [4] | [5]

[O-][Br+2]([O-])O
inactive: [1] | [6] | [8] | [9] | [5]

N[C@@H](Cc1ccc(Oc2cc(I)c(O)c(I)c2)c(I)c1)C(=O)O
inactive: [1] | [2] | [3] | [4] | [5]

CCCN1CCC[C@@H]2Cc3[nH]ncc3C[C@H]21
inactive: [10] | [2] | [3] | [6] | [4] | [5]

C[C@]12C=CC(=O)C=C1CC[C@@H]1[C@@H]2CC[C@@]2(C)[C@H]1CC[C@]2(C)O
active: [10] 23.7 µM | [2] 11.9 µM | [3] 29.8 µM
inactive: [6] | [4] | [5]

C=C(Cl)CSC(=S)N(CC)CC
active: [10] 33.5 µM | [2] 66.8 µM | [3] 53 µM
inactive: [6] | [4]

O=C(Cl)/C=C/C(=O)Cl
inactive: [1] | [3] | [6] | [8] | [4] | [9]

O=[N+]([O-])c1cccc(CCl)c1
inactive: [10] | [2] | [3] | [6] | [4] | [5]

CCCC(C)(COC(N)=O)COC(N)=O
inactive: [1] | [2] | [3] | [4] | [5]

CCCOC(=O)Cc1ccc(OCC(=O)N(CC)CC)c(OC)c1
inactive: [1] | [3] | [6] | [4] | [5]

CNC(=O)Oc1cc(C)c(N(C)C)c(C)c1
inactive: [1] | [4] | [5]

CC[C@H](N)c1ccccc1
not listed: [1]
inactive: all other assays above

C/C(=N\NC(=O)Nc1cc(F)cc(F)c1)c1ncccc1C(=O)O
inactive: [1] | [2] | [6] | [4] | [5]

O=C1C2CC=CCC2C(=O)N1SC(Cl)(Cl)Cl (stereo unspecified)
active: [10] 473 nM and 6.83 µM and 120 nM | [2] 531 nM and 683 nM and 107 nM | [3] 596 nM and 2.42 µM and 135 nM | [5] 6.68 µM and 2.39 µM
inactive and 3.41 µM (active): [6]

CCOC(=O)c1ncn2c1CN(C)C(=O)c1c(I)cccc1-2
inactive: [1] | [2] | [4] | [5]

ClCCCCl
inactive: [1] | [2] | [3] | [4] | [5]

C#CC(C)(C)O
inactive: [1] | [2] | [6] | [4] | [5]

O=[N+]([O-])CCO
inactive: [1] | [3] | [6] | [4] | [5]

CCNc1nc(NCC)nc(SC)n1
inactive: [1] | [6] | [4] | [5]

C(COCC1CO1)OCC1CO1 (stereo unspecified)
active: [2] 1.54 µM
inactive: [1] | [6] | [4] | [5]

CCOC(=O)N(C)N=O
inactive: [1] | [4] | [5]

C=C(C)[C@H]1CN[C@H](C(=O)O)[C@H]1CC(=O)O
inactive: [1] | [6] | [4] | [5]

O=C(CCl)NCO
inactive: [2] | [3] | [4] | [5]

CCN(CC)C1CCCCC1
not listed: [1] | [3] | [10]
inactive: all other assays above

C=CC1(C)OC(=O)N(c2cc(Cl)cc(Cl)c2)C1=O (stereo unspecified)
inactive: [6] | [4] | [5]

CCNP(=S)(OC)O/C(C)=C/C(=O)OC(C)C (stereo unspecified)
active: [10] 61.1 µM | [2] 34.4 µM
inactive: [6]

COP(=O)(OC)O/C(C)=C/C(=O)N(C)C
inactive: [10] | [2] | [3] | [4] | [5]

ClC1=C(Cl)C2(Cl)C(CBr)CC1(Cl)C2(Cl)Cl (stereo unspecified)
active: [2] 27.3 µM | [3] 30.6 µM | [5] 26.6 µM and 48.6 µM
inactive: [4]

CC(C)NCC(O)c1ccc([N+](=O)[O-])cc1 (stereo unspecified)
inactive: [2] | [3] | [6] | [4] | [5]

NCCOS(=O)(=O)O
inactive: [2] | [6] | [4] | [5]

CCOC(=O)COc1ccc(Cl)cc1Cl
inactive: [10] | [2] | [3] | [5]

CCOP(=O)(CN(CCO)CCO)OCC
inactive: [2] | [3] | [6] | [4] | [5]

CCOC1Oc2ccc(OS(C)(=O)=O)cc2C1(C)C (stereo unspecified)
inactive: [8] | [5]
active: [2] 27.1 µM | [7] 43.3 µM | [9] 60.6 µM

CCCOc1nn(C(=O)NS(=O)(=O)c2ccccc2C(=O)OC)c(=O)n1C
inactive: [7] | [8] | [4] | [9] | [5]

CC(C)(C)c1cc(O)ccc1O
inactive and 26.8 µM (active): [6]
inactive: [4]
active: [10] 4.22 µM and 7.7 µM | [3] 6.68 µM and 48.6 µM and 12.2 µM | [5] 8.41 µM and 68.6 µM and 48.6 µM

CC(C)(N)Cc1ccc(Cl)cc1
inactive: [3] | [4]

CS(=O)(=O)Cl
inactive: [2] | [6] | [4] | [5]

Cc1ccc(-c2nc3ccc(C)cn3c2CC(=O)N(C)C)cc1
inactive: [10] | [2] | [6] | [4] | [5]

CN(CCO)CCO
inactive: [10] | [2] | [4] | [5]

OCC(Cl)CCl (stereo unspecified)
inactive: [10] | [2] | [6] | [4] | [5]

CC[C@@H](CO)NC(=O)[C@@H]1C=C2c3cccc4[nH]cc(c34)C[C@H]2N(C)C1
inactive: [2] | [3] | [8] | [4] | [5]

OP(O)c1ccccc1
not listed: [1] | [3]
inactive: all other assays above

CCOC(=O)Nc1cccc(OC(=O)Nc2ccccc2)c1
inactive: [10] | [3] | [6] | [4] | [5]

N#CN=C1SCCN1Cc1ccc(Cl)nc1
inactive: [10] | [2] | [6] | [4]

C=C1CC[C@@]2(O)[C@H]3Cc4ccc(O)c5c4[C@@]2(CCN3CC2CC2)[C@H]1O5
inactive: [10] | [3] | [6] | [4] | [5]

NNCc1ccccc1
inactive: [10] | [2] | [6] | [4] | [5]

COc1cccc(C=O)c1
inactive: [10] | [2] | [3] | [4] | [5]

COC(=O)c1ccccc1CS(=O)(=O)NC(=O)Nc1nc(OC)cc(OC)n1
inactive: [10] | [2] | [3] | [4] | [5]

C=CCN1CC[C@]23CCCC[C@H]2[C@H]1Cc1ccc(O)cc13
active: [10] 21.1 µM
inactive: [3] | [6]

C#CCOC(=O)/C=C(C)/C=C/CC(C)CCCC(C)C (stereo unspecified)
inactive: [10] | [2] | [6] | [4] | [5]

CC(C)(C)NC[C@H](O)c1ccc(O)cc1Cl
inactive: [2] | [3] | [6] | [4] | [5]

CC[C@@H](CO)NC(=O)[C@@H]1C=C2c3cccc4c3c(cn4C)C[C@H]2N(C)C1
inactive: [4] | [5]

Cn1c(N)nc2c3cccnc3ccc21
inactive: [10] | [3] | [4]
active: [5] 26 µM

CCC(=O)c1ccc(Cl)cc1
inactive: [10] | [2] | [4] | [5]

BrCC1CO1 (stereo unspecified)
inactive: [10] | [6] | [4] | [5]
active: [2] 61.4 µM

O=S1(=O)OCCO1
not listed: [1] | [3] | [10]
inactive: all other assays above

CCC1(c2ccccc2)CCC(=O)NC1=O (stereo unspecified)
not listed: [1] | [10]
inactive: all other assays above

c1cncc([C@@H]2CCCCN2)c1
inactive: [10] | [3] | [6] | [4] | [5]

CCC(=O)OC1(c2ccccc2)CCN(C)CC1
inactive: [4]

C=CCCC#N
inactive: [2] | [3] | [6] | [5]

CC(=O)OCC1=C(C(=O)O)N2C(=O)[C@@H](N)[C@H]2SC1
inactive: [10] | [2] | [3] | [4] | [5]

CON(C)C(=O)Nc1ccc(Br)c(Cl)c1
active: [2] 61.1 µM
inactive: [6] | [4]

Source: PubChem BioAssay (Tox21)
